Test in all cases: NCI-60 one-dose screen, 48 h (100 = growth as untreated, 0 = no growth, -100 = all killed)
Conditions in all cases: 10 µM unless noted

The test system of assay [1] is SR leukemia.
Assay [2] relates to RPMI-8226 leukemia.
Assay [3] deals with OVCAR-8 ovarian.
For assay [4], the system named is OVCAR-5 ovarian.
The subject of assay [5] is OVCAR-4 ovarian.
In assay [6] the test system is SK-OV-3 ovarian.
Assay [7] concerns IGROV1 ovarian.
Assay [8] concerns OVCAR-3 ovarian.
Assay [9] has as its system NCI/ADR-RES ovarian.
The subject of assay [10] is T-47D breast.
Assay [11] has as its system BT-549 breast.
The test system of assay [12] is MDA-MB-435 melanoma.
Assay [13] relates to SW-620 colon.
The subject of assay [14] is MCF7 breast.
For assay [15], the system named is HCT-116 colon.
Assay [16] concerns HCC-2998 colon.
Assay [17] relates to KM12 colon.

Each structure is given as a SMILES string. The panel holds about 83,000 compounds, 20% with a hit somewhere; the sample as a whole holds those more often.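 A percent growth of 40 corresponds to 60% growth inhibition; 0 means no net growth; -100 means all cells died. Active threshold: below 10.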 Values without a mark were called inactive. The source made the active and inactive calls.

For the molecule `CC(Br)c1nc2ccccc2cc1C(N)=O` (stereo not given), the growth is 74.9% in assay [1]; 100% in assay [2]; 112% in assay [3]; 108% in [4]; 109% in [5]; 95.3% in assay [6]. The growth is 108% in [7]; 105% in assay [8]; 109% in [9]; 95.7% in assay [10]; 112% in assay [11]; 112% in assay [12]. Moreover, the growth in [13] was 110%; in assay [14] it was 84.9%; in assay [15], 106%; in [16], 102%; in assay [17], 105%.

Regarding `COC(=O)[C@H](Cc1cn(C)cn1)NC(=O)[C@H](CC(=O)OCc1ccccc1)NC(=O)Nc1cc(C(F)(F)F)cc(C(F)(F)F)c1`, the growth in assay [1] is -46.4% [100 µM] (active); in assay [2] it was -65.4% [100 µM] (active); in assay [3], -77.4% [100 µM] (active); in assay [4], -93.2% [100 µM] (active); in assay [5], -78% [100 µM] (active); in [6], -100% [100 µM] (active). Moreover, the growth in [7] was -82.4% [100 µM] (active); in assay [8] it was -99% [100 µM] (active); in [9], -28.4% [100 µM] (active); in assay [10] it was -62.1% [100 µM] (active); in assay [11] it was -96.6% [100 µM] (active); in assay [12] it was -91.9% [100 µM] (active). Moreover, the growth is -59.2% [100 µM] (active) in [13]; -60.5% [100 µM] (active) in assay [14]; -97.9% [100 µM] (active) in assay [15]; -91.5% [100 µM] (active) in assay [16]; -89.8% [100 µM] (active) in [17].

In the case of `COc1ccc(Oc2[nH]n(C3=Nc4ccccc4Sc4ccccc43)c(=O)c2C#N)cc1`, the growth is 130% in [1]; 91.2% in assay [2]; 96.2% in [3]; 116% in [4]; 112% in assay [5]; 95.5% in [6]. Besides, the growth was 91.6% in assay [7]; 91.8% in assay [8]; 87% in [9]; 92.8% in assay [10]; 98.2% in assay [11]; 101% in assay [12]. Moreover, the growth in assay [14] was 101%; in assay [15], 93.5%; in assay [16], 103%; in assay [17], 104%.

Turning to `C=C(C)C(C(=O)OCC)(C(=O)OCC)C(C)C`, the growth in assay [1] was 120%; in assay [2], 99.4%; in [3], 108%; in assay [4] it was 94.7%; in assay [5] it was 98.5%; in [6] it was 107%. Also, the growth in [7] is 117%; in assay [8], 116%; in [9], 116%; in [10], 124%; in assay [11], 115%; in assay [13], 107%. The growth in [14] was 97.4%; in assay [15], 109%; in assay [16] it was 119%; in assay [17], 106%.

Regarding `Oc1ccc2ccccc2c1/C=N\Nc1ccccn1`, the growth was 8.32% (active) in assay [1]; 25.2% in assay [2]; 14.5% in assay [3]; 65.3% in assay [4]; 8.67% (active) in assay [5]; 19.8% in assay [6]. Moreover, the growth is -4.78% (active) in assay [7]; 5.04% (active) in [8]; 0.917% (active) in [9]; 7.06% (active) in [10]; 22.2% in [11]; 25.1% in assay [12]. In addition, the growth in [14] is 2.43% (active); in [15], 1.72% (active); in assay [16] it was 21%; in [17], 29.7%.

For `CCOc1ccccc1/C=N\N=C(N/N=C/c1ccccc1OCC)N/N=C/c1ccccc1OCC`, the growth in assay [1] was 15.7%; in assay [2], 18.8%; in [3] it was 18.4%; in assay [4] it was 13.9%; in assay [5], 7.81% (active); in [6], 2.98% (active). For the same molecule, the growth in assay [7] was 21%; in [8], -19.7% (active); in assay [9], 6.36% (active); in [10], 16.1%; in [11], 31.8%; in [12], 13.4%. Further, the growth in assay [13] is 12.1%; in assay [14], 3.52% (active); in assay [15], 13.1%; in assay [16], 23.9%; in [17], 10.7%.

As for `C/C(=C\c1ccc2ccccc2c1)[N+](=O)[O-]`, the growth was 4.41% (active) in [1]; -33.9% (active) in [2]; 11.7% in assay [3]; 82.6% in assay [4]; 87.6% in assay [5]; 99.4% in [6]. In addition, the growth in assay [7] is -20% (active); in assay [8], -76.6% (active); in assay [9] it was 88.4%; in assay [10] it was -52.8% (active); in [11], 64.4%; in assay [12], 51.8%. Moreover, the growth in assay [13] was -33.8% (active); in assay [14], -50.9% (active); in [15] it was -40.7% (active); in assay [16], 78.5%; in [17], 56%.

With `S=C(N/N=C/c1cc(Cl)cc(Cl)c1)NC12CC3CC(CC(C3)C1)C2`, the growth is 20% in assay [1]; 73.8% in [2]; 56.8% in assay [3]; 85.7% in [4]; 23.4% in assay [5]; 66.7% in assay [6]. The growth in assay [7] was 78.1%; in assay [8] it was 58.2%; in assay [9] it was 77%; in assay [10], -8.35% (active); in [11], 98%; in [12], 78.4%. The growth is 73.8% in assay [13]; 82.5% in assay [14]; 69.4% in assay [15]; 115% in assay [16]; 105% in assay [17].

As to `COC(=O)c1cc(Nc2ccc(O)c3c2C(=O)c2c([N+](=O)[O-])ccc(O)c2C3=O)cc(C(=O)OC)c1`, the growth was 2.02% (active) in assay [1]; 17.9% in [2]; 65.1% in [3]; 50.4% in [4]; 80.5% in assay [5]; 82.3% in assay [6]. Also, the growth is 85.9% in assay [7]; 54.7% in assay [8]; 71.2% in assay [9]; 68.9% in assay [10]; 44.7% in assay [11]; -84.4% (active) in assay [12]. Also, the growth is 13.1% in assay [13]; 33.3% in assay [14]; 36.1% in assay [15]; 36.3% in [16]; 88.7% in assay [17].
